Laboratory results from the supplement of paper PMC11732987, “Enantioselective OTUD7B fragment discovery through chemoproteomics screening and high-throughput optimisation” (Communications Chemistry, 2025).

How the values were obtained:
Assay in all cases: log2 ratio of Biotin-Ahx-Ub-VS probe labelling (fragment/DMSO); higher = less target engagement (more negative = stronger competition), active = hit call of the paper (q ≤ 0.05, log2 ratio ≤ -1)
Conditions in all cases: compound concentration: 200 uM; treatment time: 3 h
[1] = molecular target: USP34 (UniProt Q70CQ2)
Sequence of USP34 (Q70CQ2 whole entry, the tested form may be a part): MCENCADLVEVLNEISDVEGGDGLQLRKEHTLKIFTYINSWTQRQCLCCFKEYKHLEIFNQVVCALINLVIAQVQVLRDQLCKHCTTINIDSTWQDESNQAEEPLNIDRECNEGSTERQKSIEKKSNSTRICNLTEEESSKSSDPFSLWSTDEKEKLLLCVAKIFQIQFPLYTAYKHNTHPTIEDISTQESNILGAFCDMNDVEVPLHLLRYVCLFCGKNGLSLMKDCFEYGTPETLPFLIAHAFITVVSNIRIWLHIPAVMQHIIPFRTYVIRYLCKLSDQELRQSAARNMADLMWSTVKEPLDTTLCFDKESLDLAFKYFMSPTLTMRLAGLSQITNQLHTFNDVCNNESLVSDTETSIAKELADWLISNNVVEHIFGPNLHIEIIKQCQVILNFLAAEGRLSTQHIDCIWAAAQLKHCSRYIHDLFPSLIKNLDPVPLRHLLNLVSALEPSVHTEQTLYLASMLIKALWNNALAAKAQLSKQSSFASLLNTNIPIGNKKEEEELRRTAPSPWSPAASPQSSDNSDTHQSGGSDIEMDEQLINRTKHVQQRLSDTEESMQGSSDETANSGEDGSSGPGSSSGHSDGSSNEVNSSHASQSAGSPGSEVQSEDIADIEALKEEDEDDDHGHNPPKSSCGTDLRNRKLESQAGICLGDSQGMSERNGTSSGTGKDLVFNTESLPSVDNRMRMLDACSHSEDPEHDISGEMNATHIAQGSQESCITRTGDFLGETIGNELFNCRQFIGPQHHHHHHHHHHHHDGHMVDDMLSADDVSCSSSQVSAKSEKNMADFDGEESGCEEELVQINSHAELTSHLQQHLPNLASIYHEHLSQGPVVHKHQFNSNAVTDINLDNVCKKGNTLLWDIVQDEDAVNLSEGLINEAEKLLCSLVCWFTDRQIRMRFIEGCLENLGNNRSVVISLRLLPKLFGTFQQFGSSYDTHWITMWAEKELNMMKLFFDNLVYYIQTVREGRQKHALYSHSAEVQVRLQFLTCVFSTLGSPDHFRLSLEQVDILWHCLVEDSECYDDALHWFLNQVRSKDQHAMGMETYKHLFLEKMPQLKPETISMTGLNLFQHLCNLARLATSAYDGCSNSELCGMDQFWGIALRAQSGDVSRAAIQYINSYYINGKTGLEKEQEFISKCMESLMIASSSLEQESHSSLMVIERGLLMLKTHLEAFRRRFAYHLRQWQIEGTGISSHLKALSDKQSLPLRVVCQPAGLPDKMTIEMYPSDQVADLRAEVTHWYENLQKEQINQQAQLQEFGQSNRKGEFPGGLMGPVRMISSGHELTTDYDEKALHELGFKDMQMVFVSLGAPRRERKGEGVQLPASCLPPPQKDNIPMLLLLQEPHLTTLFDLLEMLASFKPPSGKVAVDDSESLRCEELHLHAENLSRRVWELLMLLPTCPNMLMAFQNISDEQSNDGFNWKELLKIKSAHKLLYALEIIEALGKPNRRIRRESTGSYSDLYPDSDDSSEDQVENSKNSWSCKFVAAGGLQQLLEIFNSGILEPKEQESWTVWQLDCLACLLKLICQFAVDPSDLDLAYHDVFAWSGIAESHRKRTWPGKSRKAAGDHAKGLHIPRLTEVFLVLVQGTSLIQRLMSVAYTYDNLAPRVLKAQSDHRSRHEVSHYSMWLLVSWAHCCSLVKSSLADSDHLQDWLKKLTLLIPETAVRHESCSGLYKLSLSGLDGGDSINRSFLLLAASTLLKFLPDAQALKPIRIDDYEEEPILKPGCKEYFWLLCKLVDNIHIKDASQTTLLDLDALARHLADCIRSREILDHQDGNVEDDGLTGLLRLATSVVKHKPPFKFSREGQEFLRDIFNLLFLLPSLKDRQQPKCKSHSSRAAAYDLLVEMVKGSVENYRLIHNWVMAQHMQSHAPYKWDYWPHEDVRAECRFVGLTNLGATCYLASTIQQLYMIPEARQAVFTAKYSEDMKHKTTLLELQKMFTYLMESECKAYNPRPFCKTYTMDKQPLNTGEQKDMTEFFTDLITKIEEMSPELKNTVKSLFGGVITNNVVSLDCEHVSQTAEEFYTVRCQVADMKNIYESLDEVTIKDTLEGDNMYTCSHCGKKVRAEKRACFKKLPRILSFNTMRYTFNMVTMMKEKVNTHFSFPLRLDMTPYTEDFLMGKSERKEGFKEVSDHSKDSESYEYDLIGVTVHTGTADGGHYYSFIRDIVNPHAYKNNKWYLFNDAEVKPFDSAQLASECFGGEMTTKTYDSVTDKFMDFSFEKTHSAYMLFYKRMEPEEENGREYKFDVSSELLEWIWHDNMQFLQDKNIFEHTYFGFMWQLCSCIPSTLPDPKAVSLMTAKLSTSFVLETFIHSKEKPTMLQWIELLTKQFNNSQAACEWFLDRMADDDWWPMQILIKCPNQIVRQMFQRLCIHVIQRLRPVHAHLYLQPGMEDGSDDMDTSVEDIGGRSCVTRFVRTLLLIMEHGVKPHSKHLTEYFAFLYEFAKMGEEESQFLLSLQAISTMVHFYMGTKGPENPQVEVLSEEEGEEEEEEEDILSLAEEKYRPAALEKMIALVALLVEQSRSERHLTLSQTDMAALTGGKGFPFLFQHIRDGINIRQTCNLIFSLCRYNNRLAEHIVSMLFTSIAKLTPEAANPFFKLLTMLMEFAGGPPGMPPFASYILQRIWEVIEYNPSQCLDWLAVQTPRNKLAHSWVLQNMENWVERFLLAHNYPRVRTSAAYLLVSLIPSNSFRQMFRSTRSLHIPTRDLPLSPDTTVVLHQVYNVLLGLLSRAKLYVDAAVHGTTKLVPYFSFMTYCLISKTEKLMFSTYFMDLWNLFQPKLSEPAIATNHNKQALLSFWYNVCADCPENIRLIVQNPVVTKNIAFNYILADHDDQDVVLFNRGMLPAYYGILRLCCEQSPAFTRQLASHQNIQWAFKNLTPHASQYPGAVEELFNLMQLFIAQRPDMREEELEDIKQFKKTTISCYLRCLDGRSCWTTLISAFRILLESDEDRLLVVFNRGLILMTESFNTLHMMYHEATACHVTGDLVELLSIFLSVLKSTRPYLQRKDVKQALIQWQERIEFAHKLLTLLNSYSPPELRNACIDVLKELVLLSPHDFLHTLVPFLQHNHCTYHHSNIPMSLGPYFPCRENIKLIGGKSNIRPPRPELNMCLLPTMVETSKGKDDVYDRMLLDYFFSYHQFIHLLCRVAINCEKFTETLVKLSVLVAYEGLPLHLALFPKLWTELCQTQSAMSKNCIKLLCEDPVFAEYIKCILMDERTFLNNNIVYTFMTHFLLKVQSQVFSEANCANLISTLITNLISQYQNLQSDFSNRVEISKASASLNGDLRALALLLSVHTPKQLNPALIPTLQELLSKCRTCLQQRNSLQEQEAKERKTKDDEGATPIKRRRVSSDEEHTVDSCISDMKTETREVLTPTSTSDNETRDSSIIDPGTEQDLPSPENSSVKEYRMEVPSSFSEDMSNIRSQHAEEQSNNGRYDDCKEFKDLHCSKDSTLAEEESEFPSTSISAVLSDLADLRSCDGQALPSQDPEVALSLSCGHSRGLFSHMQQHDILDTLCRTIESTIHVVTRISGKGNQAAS
Method in brief: (§1)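 Global-median-normalised Spectronaut label-free quantities were compared by unpaired t-test, and values are average log2 ratios of fragment over vehicle. Only proteins with ≥2 unique peptides were used. HEK293T lysate (495 µg per sample) was treated in triplicate with fragment at 200 µM or vehicle for 3 h and then with Biotin-Ahx-Ub-VS at 0.5 µM final for 1 h. Labelled DUBs were then NeutrAvidin-enriched, digested with LysC and trypsin, and run by diaPASEF LC-MS/MS.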

[2] = molecular target: T1, USP36 (UniProt Q9P275)
T1 sequence (whole entry): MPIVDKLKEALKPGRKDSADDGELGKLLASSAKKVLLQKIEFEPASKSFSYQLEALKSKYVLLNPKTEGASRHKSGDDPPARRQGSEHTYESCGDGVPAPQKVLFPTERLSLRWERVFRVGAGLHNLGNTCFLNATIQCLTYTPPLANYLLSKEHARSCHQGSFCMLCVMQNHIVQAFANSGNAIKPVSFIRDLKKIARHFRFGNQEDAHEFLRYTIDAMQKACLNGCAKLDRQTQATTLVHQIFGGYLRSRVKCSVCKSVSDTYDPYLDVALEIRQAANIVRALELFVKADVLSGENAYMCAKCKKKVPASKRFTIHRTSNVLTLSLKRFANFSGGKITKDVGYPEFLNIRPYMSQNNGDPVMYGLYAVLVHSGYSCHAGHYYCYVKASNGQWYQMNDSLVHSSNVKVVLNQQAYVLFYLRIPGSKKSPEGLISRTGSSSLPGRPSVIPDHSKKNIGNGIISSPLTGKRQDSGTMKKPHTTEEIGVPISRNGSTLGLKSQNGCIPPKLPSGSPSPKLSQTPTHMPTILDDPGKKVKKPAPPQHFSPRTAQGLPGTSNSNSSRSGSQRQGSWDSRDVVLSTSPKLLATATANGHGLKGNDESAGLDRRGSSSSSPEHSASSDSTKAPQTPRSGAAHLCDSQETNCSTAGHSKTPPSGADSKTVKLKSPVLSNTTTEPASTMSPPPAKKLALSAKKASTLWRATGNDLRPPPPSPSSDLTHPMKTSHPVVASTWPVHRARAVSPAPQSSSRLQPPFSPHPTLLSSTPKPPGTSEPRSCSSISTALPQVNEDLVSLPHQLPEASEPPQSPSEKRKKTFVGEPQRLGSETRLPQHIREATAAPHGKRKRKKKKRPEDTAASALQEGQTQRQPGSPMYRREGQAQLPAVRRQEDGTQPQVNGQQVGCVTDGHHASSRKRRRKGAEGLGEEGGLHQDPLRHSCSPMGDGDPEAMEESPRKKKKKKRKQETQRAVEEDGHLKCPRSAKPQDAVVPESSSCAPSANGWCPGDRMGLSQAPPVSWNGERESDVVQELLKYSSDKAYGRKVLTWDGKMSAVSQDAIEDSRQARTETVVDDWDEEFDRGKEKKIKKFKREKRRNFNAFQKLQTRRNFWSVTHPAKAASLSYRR
Method in brief: as §1

[3] = molecular target: T2, USP38 (UniProt Q8NB14)
T2 sequence (whole entry): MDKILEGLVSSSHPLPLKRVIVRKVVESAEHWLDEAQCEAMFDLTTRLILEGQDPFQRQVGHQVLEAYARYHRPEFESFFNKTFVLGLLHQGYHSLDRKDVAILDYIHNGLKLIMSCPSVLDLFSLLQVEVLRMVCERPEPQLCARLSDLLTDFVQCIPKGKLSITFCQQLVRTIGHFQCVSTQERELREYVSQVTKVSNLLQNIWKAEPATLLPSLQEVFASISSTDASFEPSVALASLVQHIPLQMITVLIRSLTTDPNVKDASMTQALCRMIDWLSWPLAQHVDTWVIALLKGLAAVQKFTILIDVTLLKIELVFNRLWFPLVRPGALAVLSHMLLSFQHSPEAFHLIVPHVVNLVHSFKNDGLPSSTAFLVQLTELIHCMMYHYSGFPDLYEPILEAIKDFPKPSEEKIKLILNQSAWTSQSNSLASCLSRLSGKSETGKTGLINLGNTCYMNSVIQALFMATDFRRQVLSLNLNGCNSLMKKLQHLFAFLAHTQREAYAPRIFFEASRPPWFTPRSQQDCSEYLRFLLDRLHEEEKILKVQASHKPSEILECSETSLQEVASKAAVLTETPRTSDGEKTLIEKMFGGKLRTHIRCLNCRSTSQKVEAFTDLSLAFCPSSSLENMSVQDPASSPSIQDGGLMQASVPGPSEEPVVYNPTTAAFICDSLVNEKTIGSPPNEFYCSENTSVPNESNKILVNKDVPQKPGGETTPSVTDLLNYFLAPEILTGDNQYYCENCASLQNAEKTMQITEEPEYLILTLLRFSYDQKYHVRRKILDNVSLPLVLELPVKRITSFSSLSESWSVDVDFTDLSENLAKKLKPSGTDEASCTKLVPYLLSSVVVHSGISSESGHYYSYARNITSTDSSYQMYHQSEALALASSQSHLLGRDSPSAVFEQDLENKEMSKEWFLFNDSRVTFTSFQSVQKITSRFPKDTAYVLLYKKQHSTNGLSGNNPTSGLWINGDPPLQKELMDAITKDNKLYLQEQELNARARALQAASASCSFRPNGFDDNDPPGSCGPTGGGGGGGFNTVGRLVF
Method in brief: as §1

[4] = molecular target: T3, USP39 (UniProt Q53GS9)
T3 sequence (whole entry): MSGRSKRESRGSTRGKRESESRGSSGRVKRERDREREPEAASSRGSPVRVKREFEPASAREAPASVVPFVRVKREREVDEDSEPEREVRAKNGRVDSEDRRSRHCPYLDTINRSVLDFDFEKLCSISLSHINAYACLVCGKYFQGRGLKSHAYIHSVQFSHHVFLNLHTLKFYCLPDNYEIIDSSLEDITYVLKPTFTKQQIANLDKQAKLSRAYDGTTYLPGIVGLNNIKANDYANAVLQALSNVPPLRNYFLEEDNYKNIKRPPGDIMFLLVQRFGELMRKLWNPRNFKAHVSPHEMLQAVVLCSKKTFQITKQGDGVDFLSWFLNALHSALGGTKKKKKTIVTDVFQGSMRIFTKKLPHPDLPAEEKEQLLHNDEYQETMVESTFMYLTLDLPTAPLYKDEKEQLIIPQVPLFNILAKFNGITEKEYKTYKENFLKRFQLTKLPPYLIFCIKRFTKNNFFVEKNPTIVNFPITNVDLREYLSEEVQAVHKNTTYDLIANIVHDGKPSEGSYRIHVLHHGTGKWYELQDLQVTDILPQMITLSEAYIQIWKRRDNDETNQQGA
Method in brief: as §1

[5] = molecular target: T4, USP4 (UniProt Q13107)
T4 sequence (whole entry): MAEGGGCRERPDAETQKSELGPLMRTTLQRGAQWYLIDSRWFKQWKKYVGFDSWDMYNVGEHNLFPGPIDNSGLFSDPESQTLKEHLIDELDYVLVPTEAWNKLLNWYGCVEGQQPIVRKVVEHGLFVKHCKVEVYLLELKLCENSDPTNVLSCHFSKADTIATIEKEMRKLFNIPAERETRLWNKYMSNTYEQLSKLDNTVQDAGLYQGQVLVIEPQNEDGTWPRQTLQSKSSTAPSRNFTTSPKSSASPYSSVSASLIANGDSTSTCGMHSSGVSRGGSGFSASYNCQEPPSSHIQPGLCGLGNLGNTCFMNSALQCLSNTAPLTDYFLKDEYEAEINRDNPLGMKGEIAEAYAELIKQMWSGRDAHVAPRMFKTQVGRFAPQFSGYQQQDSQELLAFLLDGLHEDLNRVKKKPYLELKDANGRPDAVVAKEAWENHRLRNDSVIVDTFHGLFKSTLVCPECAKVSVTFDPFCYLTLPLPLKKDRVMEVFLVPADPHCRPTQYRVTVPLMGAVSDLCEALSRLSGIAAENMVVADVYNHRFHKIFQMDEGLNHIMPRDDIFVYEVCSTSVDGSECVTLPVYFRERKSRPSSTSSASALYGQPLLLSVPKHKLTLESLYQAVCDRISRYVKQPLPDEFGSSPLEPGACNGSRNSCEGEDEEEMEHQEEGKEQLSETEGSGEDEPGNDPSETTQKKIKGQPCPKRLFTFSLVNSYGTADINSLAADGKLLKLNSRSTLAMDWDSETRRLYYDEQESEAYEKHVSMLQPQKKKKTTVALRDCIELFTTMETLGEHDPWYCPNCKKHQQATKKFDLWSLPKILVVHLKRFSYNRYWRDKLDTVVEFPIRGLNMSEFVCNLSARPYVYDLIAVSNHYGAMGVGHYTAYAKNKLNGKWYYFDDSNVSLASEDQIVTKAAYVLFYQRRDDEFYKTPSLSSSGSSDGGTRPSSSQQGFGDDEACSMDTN
Method in brief: as §1

Measured: log2 ratio of Biotin-Ahx-Ub-VS probe labelling

O=C(CCl)N1CCN(C(=O)Nc2ccccc2)CC1
inactive: [1] -0.102 | [2] -0.282 | [3] 0.184 | [4] -0.0496 | [5] 0.0949
